Inconclusive results are not listed. Active and inactive are the calls of the source. Unless noted, calls follow the shape of the full dose curve.
Assays:
[1] = Cell Viability - BJ (AID 421); conditions: BJ fibroblast viability, qHTS;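 also: potency is read from the fitted curve at half-maximal effect; cells exposed to compound for 40 hours at 37 °C before readout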
Outline: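 Cytotoxicity in human BJ foreskin fibroblasts is scored as loss of cellular ATP after a 40-hour exposure, measured by luciferase luminescence. Controls are DMSO and 100 uM tamoxifen.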

[2] = Cell Viability - Jurkat (AID 426;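 active = dose-dependent loss of cell ATP signal giving a full or clear fitted curve, ranked by lower potency value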; also: potency is read from the fitted curve at half-maximal effect); conditions: qHTS
Outline: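 Jurkat (clone E6-1, human T-cell leukemia) cells, 5000/well in complete medium, were exposed to compound for 40 hr at 37 °C. Viability was read as intracellular ATP by CellTiter-Glo luminescence; AC50 came from Hill fits of concentration-response data.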

[3] = Cell Viability - Hek293 (AID 427;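 active = compounds whose dose-response curve shows a full or clear partial loss of cell viability, called from curve shape rather than a numeric limit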;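 also: potency is read from the fitted curve at half-maximal effect; cells exposed to compound for 40 hours at 37 °C before reading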); conditions: qHTS
Outline: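 qHTS, human embryonic kidney (adenovirus-transformed) cells; 40 hr cpd, 37 °C; CellTiter-Glo ATP luminescence. Norm: DMSO = 0, 100 uM tamoxifen = 100% inhibition. Hill-fit AC50.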

[4] = Cell Viability - HepG2 (AID 433); conditions: qHTS;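 also: potency is read from the fitted curve at half-maximal effect; potency for ATP loss meaning cytotoxicity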
Outline: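 ATP luminescence (CellTiter-Glo) after 40 h compound exposure, 37 °C, HepG2, 1500 cells/well, complete medium. Normalized: DMSO = basal, 100 uM tamoxifen = 100% inhibition. AC50 via standard Hill equation.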

[5] = Cell Viability - MRC5 (AID 434); conditions: MRC5 lung fibroblast viability, qHTS;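 also: potency is read from the fitted curve at half-maximal effect; potency reflects cytotoxicity seen as loss of intracellular ATP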
Outline: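 qHTS cytotoxicity in human lung fibroblast MRC5 cells; 40 hr treatment, 37 °C; cellular ATP by luciferase luminescence; DMSO = 0%, 100 uM tamoxifen = 100% inhibition; Hill-fit AC50.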

[6] = Cell Viability - SK-N-SH (AID 435); conditions: SK-N-SH neuroblastoma cell viability qHTS; also: potency is read from the fitted curve at half-maximal effect
Outline: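 CellTiter-Glo ATP luminescence, 20 min RT read; cells pre-plated 5 hr, compound 40 hr at 37 °C, 1500 cells/well, complete medium. Normalized DMSO = 0, 100 uM tamoxifen = 100% inhibition; Hill-fit AC50.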

[7] = target: Mitogen-activated protein kinase 10 (Mus musculus) (UniProt Q61831); test: JNK3 AlphaScreen Assay (AID 530; active = well fitted curve in either direction with a large enough effect, not every such curve was filed as active;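 also: kinase came from lysate of stimulated human HepG2 cells; signal reports phosphorylation of biotinylated GST-cJun 1-79 at Ser73 with 10 µM ATP; % is scaled to controls: 0 for no effect and ±100 for the full control effect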); conditions: JNK3 lysate, c-Jun phosphorylation; series mostly up to 57.1 µM
Outline: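 Room-temperature AlphaScreen kinase assay; pre-activated HepG2 lysate as JNK3 source, biotin-GST-cJun(1-79) substrate, 10 uM ATP, compound 15 min preincubation.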

[8] = Cell Viability - N2a (AID 540; active = well fitted curve in the direction sought with a large enough effect; an effect the other way counts as inactive or inconclusive;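 also: plate controls were DMSO alone for no effect and tamoxifen control for full effect; nearly all actives have a fitted effect of over 45% in size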); conditions: N2a mouse neuroblastoma cell viability; activity change, negative = cytotoxicity: at 92.2 µM (top of the series)
Outline: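 Mouse neuroblastoma N2a cells (1500/well) were preincubated 5 hr at 37 °C, then exposed to compounds for 40 hr at 37 °C in complete medium. Viability was read as intracellular ATP by CellTiter-Glo luminescence; AC50 from Hill fits.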

[9] = Cell Viability - NIH 3T3 (AID 541; active = well fitted curve in the direction sought with a large enough effect; an effect the other way counts as inactive or inconclusive;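 also: plate controls were DMSO alone for no effect and tamoxifen positive control for full effect; nearly all actives have a fitted effect of over 25% in size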); conditions: NIH 3T3 cell viability, qHTS; activity change, negative = cytotoxicity: at 92.2 µM (top of the series)
Outline: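 NIH 3T3 mouse embryo fibroblasts (1000 cells/well) were plated in complete medium and treated with compound for 40 hr at 37 °C. Viability was read as intracellular ATP by CellTiter-Glo luminescence; AC50 values came from Hill-equation fits of concentration-response data.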

[10] = Cell Viability - HUV-EC-C (AID 542; active = well fitted curve in the direction sought with a large enough effect; an effect the other way counts as inactive or inconclusive; also: % is scaled to controls: 0 for no effect and ±100 for the full control effect; nearly all actives have a fitted effect of over 35% in size); conditions: HUV-EC-C endothelial cell viability, qHTS; series mostly up to 92.2 µM
Outline: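 HUV-EC-C normal human vascular endothelial cells, 1000 cells/well, pre-incubated 5 hr at 37 °C, then exposed to compounds for 40 hr at 37 °C in complete medium. Viability measured as intracellular ATP by CellTiter-Glo luminescence; AC50 from Hill fits.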

Nc1cc(S(=O)(=O)O)ccc1O
inactive: Potency [1] > 92 µM | Potency [2] > 92 µM | Potency [3] > 92 µM | Potency [4] > 92 µM | Potency [5] > 92 µM | Potency [6] > 92 µM | outcome [7] | activity change, negative = cytotoxicity [8] -15.5% | Potency [9] | Potency [10]

Cc1cccc2cccnc12
inactive: Potency [1] > 92 µM | Potency [2] > 92 µM | Potency [3] > 92 µM | Potency [4] > 92 µM | Potency [5] > 92 µM | Potency [6] > 92 µM | outcome [7] | activity change, negative = cytotoxicity [8] -0.348% | Potency [9] | Potency [10]

C=C(C)C(=O)OCCCCCCCCCC
inactive: Potency [1] > 92 µM | Potency [2] > 92 µM | Potency [3] > 92 µM | Potency [4] > 92 µM | Potency [5] > 92 µM | Potency [6] > 92 µM | outcome [7] | activity change, negative = cytotoxicity [8] 3.17% | Potency [9] | Potency [10]

CCC(C)(C)C(=O)O
inactive: Potency [1] > 92 µM | Potency [2] > 92 µM | Potency [3] > 92 µM | Potency [4] > 92 µM | Potency [5] > 92 µM | Potency [6] > 92 µM | outcome [7] | activity change, negative = cytotoxicity [8] 6.55% | Potency [9] | Potency [10]

CCCCCCCCN
inactive: Potency [1] > 92 µM | Potency [2] > 92 µM | Potency [3] > 92 µM | Potency [4] > 92 µM | Potency [5] > 92 µM | Potency [6] > 92 µM | outcome [7] | activity change, negative = cytotoxicity [8] 7.89% | Potency [9] | Potency [10]

N#Cc1ccccc1
inactive: Potency [1] > 92 µM | Potency [2] > 92 µM | Potency [3] > 92 µM | Potency [4] > 92 µM | Potency [5] > 92 µM | Potency [6] > 92 µM | outcome [7] | activity change, negative = cytotoxicity [8] 6.76% | Potency [9] | Potency [10]

C=CCOC(=O)CCCCCCCC
inactive: Potency [1] > 92 µM | Potency [2] > 92 µM | Potency [3] > 92 µM | Potency [4] > 92 µM | Potency [5] > 92 µM | Potency [6] > 92 µM | outcome [7] | activity change, negative = cytotoxicity [8] 9.38% | Potency [9] | Potency [10]

C=CC(=O)OCCCC
inactive: Potency [1] > 92 µM | Potency [2] > 92 µM | Potency [3] > 92 µM | Potency [4] > 92 µM | Potency [5] > 92 µM | Potency [6] > 92 µM | outcome [7] | activity change, negative = cytotoxicity [8] 10.3% | Potency [9] | Potency [10]

CC(C)(C)c1ccc(OCC2CO2)cc1 (stereo not given)
inactive: Potency [1] > 92 µM | Potency [2] > 92 µM | Potency [3] > 92 µM | Potency [4] > 92 µM | Potency [5] > 92 µM | Potency [6] > 92 µM | outcome [7] | activity change, negative = cytotoxicity [8] -14.9% | Potency [9] | Potency [10]

CCOCC(=O)O
inactive: Potency [1] > 92 µM | Potency [2] > 92 µM | Potency [3] > 92 µM | Potency [4] > 92 µM | Potency [5] > 92 µM | Potency [6] > 92 µM | outcome [7] | activity change, negative = cytotoxicity [8] -1.83% | Potency [9] | Potency [10]

FC(F)(F)c1ccccc1Cl
inactive: Potency [1] > 92 µM | Potency [2] > 92 µM | Potency [3] > 92 µM | Potency [4] > 92 µM | Potency [5] > 92 µM | Potency [6] > 92 µM | outcome [7] | activity change, negative = cytotoxicity [8] -3.42% | Potency [9] | Potency [10]

CCCCCCCCCCCCC1CO1 (stereo not given)
inactive: Potency [1] > 92 µM | Potency [2] > 92 µM | Potency [3] > 92 µM | Potency [4] > 92 µM | Potency [5] > 92 µM | Potency [6] > 92 µM | outcome [7] | activity change, negative = cytotoxicity [8] 6.57% | Potency [9] | Potency [10]

ClC/C=C/CCl
inactive: Potency [1] > 92 µM | Potency [2] > 92 µM | Potency [3] > 92 µM | Potency [4] > 92 µM | Potency [5] > 92 µM | Potency [6] > 92 µM | outcome [7] | activity change, negative = cytotoxicity [8] -2.88% | Potency [9] | Potency [10]

O=C(O)c1ccc(C(=O)O)cc1
inactive: Potency [1] > 92 µM | Potency [2] > 92 µM | Potency [3] > 92 µM | Potency [4] > 92 µM | Potency [5] > 92 µM | Potency [6] > 92 µM | outcome [7] | activity change, negative = cytotoxicity [8] 0.102% | Potency [9] | Potency [10]

Cc1cc(C)cc(O)c1
inactive: Potency [1] > 92 µM | Potency [2] > 92 µM | Potency [3] > 92 µM | Potency [4] > 92 µM | Potency [5] > 92 µM | Potency [6] > 92 µM | outcome [7] | activity change, negative = cytotoxicity [8] -1.73% | Potency [9] | Potency [10]

c1ccc2c(c1)Oc1ccccc1S2
inactive: Potency [1] > 92 µM | Potency [2] > 92 µM | Potency [3] > 92 µM | Potency [4] > 92 µM | Potency [5] > 92 µM | Potency [6] > 92 µM | outcome [7] | activity change, negative = cytotoxicity [8] -9.06% | Potency [9] | Potency [10]

CCOc1cc(OCC)c(C(C)=O)cc1OCC
inactive: Potency [1] > 92 µM | Potency [2] > 92 µM | Potency [3] > 92 µM | Potency [4] > 92 µM | Potency [5] > 92 µM | Potency [6] > 92 µM | outcome [7] | activity change, negative = cytotoxicity [8] -7.23% | Potency [9] | Potency [10]

CC1(N)CCC(C(C)(C)N)CC1 (stereo not given)
inactive: Potency [1] > 92 µM | Potency [2] > 92 µM | Potency [3] > 92 µM | Potency [4] > 92 µM | Potency [5] > 92 µM | Potency [6] > 92 µM | outcome [7] | activity change, negative = cytotoxicity [8] -2.82% | Potency [9] | Potency [10]

O=C(Cl)c1cccc([N+](=O)[O-])c1
inactive: Potency [1] > 92 µM | Potency [2] > 92 µM | Potency [3] > 92 µM | Potency [4] > 92 µM | Potency [5] > 92 µM | Potency [6] > 92 µM | outcome [7] | activity change, negative = cytotoxicity [8] 5.21% | Potency [9] | Potency [10]

CCCCCCCCCCCCOCC1CO1 (stereo not given)
inactive: Potency [1] > 92 µM | Potency [2] > 92 µM | Potency [3] > 92 µM | Potency [4] > 92 µM | Potency [5] > 92 µM | Potency [6] > 92 µM | outcome [7] | activity change, negative = cytotoxicity [8] 0.002% | Potency [9] | Potency [10]

O=Cc1ccc(C(=O)O)cc1
inactive: Potency [1] > 92 µM | Potency [2] > 92 µM | Potency [3] > 92 µM | Potency [4] > 92 µM | Potency [5] > 92 µM | Potency [6] > 92 µM | outcome [7] | activity change, negative = cytotoxicity [8] -12.7% | Potency [9] | Potency [10]

CCOC(=O)C(C)C(C)=O (stereo not given)
inactive: Potency [1] > 92 µM | Potency [2] > 92 µM | Potency [3] > 92 µM | Potency [4] > 92 µM | Potency [5] > 92 µM | Potency [6] > 92 µM | outcome [7] | activity change, negative = cytotoxicity [8] 0.646% | Potency [9] | Potency [10]

C[C@@H]1CC2(OC3C[C@@]4(C)C5=CC[C@H]6C(C)(C)C(O[C@@H]7OC[C@@H](O)[C@H](O)[C@H]7O)CC[C@@]67C[C@@]57CC[C@]4(C)C31)OC(O)C1(C)OC21 (stereo not given in full)
inactive: Potency [1] > 92 µM | Potency [2] > 92 µM | Potency [3] > 92 µM | Potency [4] > 92 µM | Potency [5] > 92 µM | Potency [6] > 92 µM | outcome [7] | activity change, negative = cytotoxicity [8] -8.85% | Potency [9] | Potency [10]

CCOc1ccc(NC(C)=O)cc1N
inactive: Potency [1] > 92 µM | Potency [2] > 92 µM | Potency [3] > 92 µM | Potency [4] > 92 µM | Potency [5] > 92 µM | Potency [6] > 92 µM | outcome [7] | activity change, negative = cytotoxicity [8] -12.5% | Potency [9] | Potency [10]

O=C(Cl)c1ccccc1[N+](=O)[O-]
inactive: Potency [1] > 92 µM | Potency [2] > 92 µM | Potency [3] > 92 µM | Potency [4] > 92 µM | Potency [5] > 92 µM | Potency [6] > 92 µM | outcome [7] | activity change, negative = cytotoxicity [8] 0.882% | Potency [9] | Potency [10]

NC(=O)NC(N)=O
inactive: Potency [1] > 92 µM | Potency [2] > 92 µM | Potency [3] > 92 µM | Potency [4] > 92 µM | Potency [5] > 92 µM | Potency [6] > 92 µM | outcome [7] | activity change, negative = cytotoxicity [8] -8.97% | Potency [9] | Potency [10]

From PubChem BioAssay (NCATS)
